# Reference: the supplement of paper PMC6555819
# Tests used:
# Assay in all cases: PBM binding z-score (relative to random genomic background probes); higher = stronger binding; sequences stand for … in GC…GCGATTGACAGCGTAGAATGAAGG
# [1] = test system: RARb homodimer (NR concentration 270 nM)
# Outline: (§1)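 Binding buffer was PBS pH 7.4 with 2% milk, 0.02% Triton X-100, 1 mM DTT, 0.2 mg/mL BSA and 0.4 mg/ml salmon testes DNA. In it, ligand-free nuclear receptor dimers were incubated 1 h on custom Agilent 4×180K protein-binding microarrays carrying double-stranded probes. Antibodies against each partner (one per run) detected binding, and z-scores were calculated against random background probes after regression normalization of scanned fluorescence.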
# [2] = test system: RARg:RXRa (NR concentration 270 nM, RXRa partner concentration 90 nM)
# Outline: as §1
# [3] = test system: RARg homodimer (NR concentration 270 nM)
# Outline: as §1
# [4] = test system: RXRa DBDmut IVT, anti-RXR (DBD mutation: RXRa K156A/R161A, NR concentration 90 nM)
# Outline: as §1
# [5] = test system: RXRa homodimer (NR concentration 180 nM)
# Outline: as §1
# [6] = test system: THRa:RXRa (NR concentration 90 nM, RXRa partner concentration 90 nM)
# Outline: as §1
# [7] = test system: THRa homodimer (NR concentration 90 nM)
# Outline: as §1
# [8] = test system: VDR homodimer (NR concentration 270 nM)
# Outline: as §1
Sequence,PBM binding z-score [1],PBM binding z-score [2],PBM binding z-score [3],PBM binding z-score [4],PBM binding z-score [5],PBM binding z-score [6],PBM binding z-score [7],PBM binding z-score [8]
TAGCCTAGGTCATGGGCCTGTATACCACGCGAAC,3.34,4.47,4.67,0.485,3.9,3.23,1.31,0.584
CCTTACGGGTCAAGGTTATACCACGGGTGGTACG,3.44,4.96,4.75,0.758,5.09,2.97,0.619,1.65
CGAACTAGGGCACCAGGACAGTGAAGAGGTTGGA,0.758,0.748,1.34,0.0116,0.278,1.05,0.327,-0.274
CGAACTAGGTCAAAGGACCGTGAAAGGCGACGTA,2.22,3.5,4.44,1.42,2.86,2.23,0.043,0.238
CCGAGTAGGTTACGAAGGGGCATTCAGTGCGAAT,1.42,1.22,1.2,0.309,0.781,2.26,-0.808,1.23
CGAACTAGGTCAAAGGACAGTAAAAGGCGACGTA,2.85,4.05,4.79,1.33,3.25,2.75,0.556,0.392
ACCAGCAGGCCAAGGGTCACTCAAGATTAGTCCG,3.61,4.08,3.49,0.237,4.04,2.63,0.148,1.1
AGAATGGGGTTATTAAGATCAGGGAATTGCGGTC,1.53,1.85,0.796,2.11,3.5,2.6,1.56,2.41
TGAATGAGGTTTAAGATCAGGGAACGTGGCGTCG,-0.403,0.0866,0.0198,-0.0681,0.388,0.0282,-0.624,-0.231
TCAAGTAGGTTACGGGGGCATTCAGGGATGAAGA,2.65,3.75,3.05,2.81,3.19,3.8,2.1,4.17
CTATGTAGGTTAAGGGGGTCAATCAGTTTGAAAG,3.94,5.13,4.33,1.67,5.67,3.81,1.49,4.34
TCGAGTAGGTTACGGGGGCATCCAGGGATGAAGA,2.2,3.36,2.37,1.27,2.88,3.66,1.12,2.47
CCTGCTCGGTCAATGGTCAGCTAAAGCAGCTCGC,1.62,1.65,2.47,0.331,0.053,-0.136,-0.403,-0.799
CTATGTAGGTTAAGGGGGTCGTTCAGTTTGAAAG,2.42,2.9,2.06,1.7,2.93,2.7,1.62,4.04
ATATGTCGGTTAGGGTCATTCAGAAAGTAGGGAA,3.22,3.91,3.09,2.46,4.81,4.36,3.4,4.14
CGAACTAGGTCACCAGGACACTGAAGAGGTTGGA,3.48,4.62,5.4,1.56,3.65,3.83,2.39,0.607
CCTACTGGGCCATTCAGAGGTCATTGTTCATATG,4.14,4.19,2.88,1.2,3.37,3.23,1.38,3.59
CCGAGTAGGTGACGAGGGGGCATTCAGTGCGAAT,1.89,2.34,2.1,1.05,1.35,3.34,0.888,3.45
ATCGAAAGGTCGAAGGTGAGTACACCCACCCGAA,2.79,4.39,4.08,1.13,4.96,2.54,-0.0194,2.07
ATATGGAGGTTAGGGTCATTCAGAAAGTAGGGAA,3.98,4.17,2.98,2.42,5.24,4.27,3.55,3.4
GCTTACGGGTCAAAGGTTATAACATGAATAGAAT,3.48,6.91,4.77,2.43,9.77,4.13,0.296,1.8
CGAACTAGGTCACCTGGACAGTGAAGAGGTTGGA,3.36,4.43,5.32,1.49,3.36,3.1,1.2,0.466
ATCGAAAGGTCGTGAGGTGACTATACAGAAAGGC,3.07,4.7,3.57,1.29,5.22,3.87,1.85,0.91
CTATGTAGGTTAAGGTGGTCATTCAGTTTGAAAG,1.42,1.02,1.05,0.518,1.08,1.36,0.282,0.721
ATATGTAGGTTACCGGGTCATTCAGTTTGCGCAT,3.18,3.85,2.52,1.45,4.15,3.37,2.38,4.17
CGAACTACGTCACCAGGACAGTGAAGAGGTTGGA,0.196,0.119,0.277,-0.206,0.256,1.27,0.657,0.0213
AGTCAGAGTTCATCTAGGTAACGTAAGATATGCT,3.28,4.7,4.79,4.9,4.73,3.14,0.225,7.13
CCTGCTAGGTCAATGGTCAGCTAAAGCAGCTCGC,3.08,3.62,4.47,1.7,2.3,2.29,0.588,0.186
TCGAGTAGGTTTCGGGGGCATTCAGGGATGAAGA,1.5,2.01,1.38,1.48,1.5,3.54,1.69,3.56
